# The list is not random: actives were taken first. Their share in the collection is about 3.1%.
# Bead autofluor = flagged as autofluorescent in microsphere protease counterscreen; compound autofluorescence counterscreen, microsphere flow cytometry; active compounds read high; fluorescence intensity (concentration not given with the values); hit rate 3.1% among 360,000; AID 624483; in the data active = fluorescence intensity above about 16000; inconclusive = no clear call, values can overlap the other calls
# SSB-PriA inh = K. pneumoniae PriA-SSBct interaction inhibition; AID 1272365; AlphaScreen SSBct-PriA binding, biotinylated peptide; hit rate 0.6% among 430,000; inhibition, % at 33 µM; in the data active = inhibition mostly above about 37%, no sharp cut-off; inactive = mostly below about 20%;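 also: plate controls were negative control peptide for no effect and reference peptide for full effect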
# BoNT F protease = blocks Botulinum neurotoxin F light chain protease. Multiplex microsphere protease cleavage assay, flow cytometry. AID 588497. hit rate 0.22% among 360,000. inhibition, % at 10 µM; in the data active = inhibition above about 35%, passing the limit was not always enough; inconclusive = no clear call, values can overlap the other calls; also: plate controls were buffer without enzyme for full effect and enzyme alone for no effect
# Anthrax LF inh2 = anthrax lethal factor protease inhibition; multiplex microsphere protease cleavage assay, LF; hit rate 0.12% among 360,000; AID 588501; inhibition, % at 10 µM; also: plate controls were buffer without enzyme for full effect and enzyme alone for no effect
# BoNT A protease = BoNT A light chain protease inhibition; multiplex microsphere protease substrate cleavage, flow cytometry; inhibition, % at 10 µM; hit rate 0.17% among 360,000; AID 588499; also: plate controls were buffer without enzyme for full effect and enzyme alone for no effect
# Starred values were filed as active, the others as inactive; u = inconclusive; x = not tested or not shown. Rule as the data show it, unless noted: active = inhibition above about 30%; inconclusive = no clear call, values can overlap the other calls; inactive = below that.
SMILES,Bead autofluor,SSB-PriA inh,BoNT F protease,Anthrax LF inh2,BoNT A protease
COc1cc(C(=O)Nc2ccc(Oc3ccccc3)cc2)on1,x,-23,x,x,x
CC(C)Nc1nc(-c2ccccn2)nnc1-c1ccccc1,x,154*,x,x,x
O=C(NCCOc1ccccc1)C1c2ccccc2Oc2ccccc21,x,-14,x,x,x
CN(C)c1nc(Cl)cc(N2CCOCC2)n1,22938*,-12,-1,-1,1
Cc1cc2nc3ccc(=[N+](C)C)cc-3sc2cc1N,3584,83*,-10,20,61*
COc1ccccc1OCC(=O)NCc1ccsc1,x,-17,x,x,x
CCOc1cc(C2c3c(n[nH]c3C)C(=O)N2c2ccc(Br)cc2)ccc1O (stereo not given),3428,-3,51*,-7,0
O=C(O)CSc1nc(-c2ccccc2)c(-c2ccccc2)[nH]1,4397,6,-9,-5,0
Cc1cc(N2C(=O)C(O)=C(C(=O)c3cccs3)C2c2ccccc2)no1 (stereo not given),17508*,-6,-7,-2,-3
Cc1ccc(N=Nc2ccc3ccccc3c2O)cc1,3009,-5,-42,-16,-1
Cc1ccc(S(=O)(=O)NC(=O)Nc2ccc(N(C)C)cc2)cc1,3498,83*,-31,-3,2
Cn1c(=O)[nH]c(=O)c2c1nc(Br)n2CCSc1nc2ccccc2o1,22279*,-8,2,0,u
O=C1/C(=C/c2cccs2)N=C(c2cccs2)N1Nc1ccccc1,3520,17,0,13,11
COc1cccc(NC(=O)COc2cccc(-n3cnnn3)c2)c1,4517,4,-2,-5,0
COc1cc(C=Nn2c(C)n[nH]c2=S)ccc1OCc1ccc(F)cc1,x,-5,x,x,x
N#C/C(=C\c1ccc(N2CCOCC2)o1)c1nc2ccccc2[nH]1,11443,26,102*,-4,-17
O=C(Nc1ccnc(-c2cccnc2)n1)c1ccccc1Cl,2794,-4,-6,0,0
CCc1cc(=O)n(CCNC(=O)c2cc(=O)[nH]c(=O)[nH]2)cn1,x,-12,x,x,x
CCOc1ccc(-c2nnc(SCC(=O)N(CC)CC)n2N)cc1,21180*,-6,-5,1,-4
COc1ccc(-n2c(C)nc3ccc(NC(=O)c4ccc(F)c(F)c4)cc3c2=O)cc1,x,1,x,x,x
Cc1cccnc1Nc1nc(-c2ccccn2)cs1,3055,68*,-1,1,-2
C=CCN(c1ccccc1)S(=O)(=O)c1cccc(C(=O)NCC(c2ccc(OC)cc2)N2CCCCC2)c1 (stereo not given),6047,0,3,-8,u
N#Cc1ccccc1C=Nc1ccc(-c2cc(-c3ccccc3)c3cc(Cl)ccc3n2)cc1,x,-15,x,x,x
O=C(CC12CC3CC(CC(C3)C1)C2)Nc1nc(-c2ccccn2)cs1,x,43,x,x,x
COC(=O)c1ccc(OC(=O)CN2C(=O)c3ccccc3C2=O)cc1,3709,-13,u,38*,-6
SMILES,Bead autofluor,SSB-PriA inh,BoNT F protease,Anthrax LF inh2,BoNT A protease
CCOC(=O)c1c(SCC(=O)Nc2nnc(C)s2)nc(=O)[nH]c1C,x,-3,x,x,x
Cc1cc(NC(=O)CN2CCN(c3ccccc3O)CC2)no1,17083*,-5,-5,-3,-2
O=C(CCn1c(SCC(=O)NCc2ccco2)nc2ccccc2c1=O)NCCc1ccccc1,22374*,-4,2,-3,u
COc1ccc(OC)c(C(=O)CC2OC(=O)c3ccccc32)c1 (stereo not given),4190,-10,13,2,1
COc1cccc(NC(=O)C2CCN(S(=O)(=O)c3ccccc3)CC2)c1,4079,-9,11,-6,3
CCCc1nnc(NC(=O)CSc2ccc(NC(=O)C(C)C)nn2)s1,x,1,x,x,x
COc1ccc(OC)c(Nc2nc(CC(=O)NCc3ccc(F)cc3)cs2)c1,x,18*,x,x,x
O=C(Oc1c(CN2CCOCC2)cc(Cl)c2cccnc12)c1ccc(F)cc1,22240*,88*,0,-4,2
CN1CCc2cc(C(CNC(=O)c3ccc(Br)o3)N(C)C)ccc21 (stereo not given),x,21,x,x,x
O=[N+]([O-])c1ccccc1C=NN1CCN(c2ccccn2)CC1,x,39*,x,x,x
COc1nccnc1O[C@H]1CCN(C(=O)c2cc3ccccc3[nH]2)C1,x,-1,x,x,x
COc1ccc(-c2nn3c(-c4ccccn4)nnc3s2)cc1OC,19421*,2,2,1,u
CC(C)CC(=O)OCc1cn(-c2ccccc2)nn1,21300*,-14,-7,0,-5
COc1ccc2nc(C)cc(N3CCOCC3)c2c1,19626*,2,5,-6,2
COc1ccc(-c2cc(C(=O)N3CCN(C(c4ccccc4)c4ccccc4)CC3)no2)cc1,11566,2,-9,-5,-1
CCN(CC)CCCN=C(C)c1c(O)n(C2CCCCC2)c(=O)[nH]c1=O,16590*,-20,-4,-1,0
